From PubChem BioAssay come the findings set out here.

One assay has as its target Albumin (Bos taurus) (UniProt P02769). As to the kind of experiment: compounds binding labelled BSA control protein – biochemical, small-molecule microarray, Alexa647 label, 635/667 nm fluorescence, artefact control for SMM control protein annotation, profiling panel (AID 1118).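 Note: score merges 667 nm emission intensity and signal-to-noise per printed compound spot.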 The note with it: BSA-A647 binding, fluorescence 635 nm, higher = more signal.
Assay [1] can be described thus: probe aXIP binding to arrayed compounds – biochemical, NeuroSMM set, 635/667 nm fluorescence, primary screen (AID 1119).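 Note: probe is the protein aXip251-270 applied at 1 µg/mL to compound-printed slides; binding of probe to printed compounds measured as 667 nm fluorescence plus signal to noise.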 The note with it: small-molecule microarray, higher = more signal, called active from +8 up or from −8 down.
Assay [2] can be described thus: probe aNOTCH3 binding on compound microarray – biochemical, small-molecule microarray, 635/667 nm fluorescence, primary screen (AID 1120).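 Note: probe is a biotin-tagged antibody raised against NOTCH3 rather than NOTCH3 protein; score merges spot fluorescence near 667 nm with spot signal to noise.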 The note with it: higher = more signal.
Assay [3] can be described thus: probe aNOTCH2 binding on compound microarray – biochemical, small-molecule microarray, 635/667 nm fluorescence, primary screen (AID 1121).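 Note: score merges feature fluorescence read at 667 nm with its signal to noise.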 The note with it: higher = more signal.
The target of assay [4] is Carbonic anhydrase 2 (Homo sapiens) (UniProt P00918). As to the kind of experiment: compounds binding carbonic anhydrase 2 – biochemical, small-molecule microarray, Alexa647-labelled CAII, profiling panel (AID 1122). The note with it: CAII-A647 binding fluorescence, higher = more signal.
Assay [5] in a line: COS7 lysate on small-molecule microarray, probe aHis, 635 nm (AID 1123).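 Note: z-score combines 667nm fluorescence intensity with signal-to-noise per printed compound spot.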 The note with it: COS7 cell lysate, fluorescence, higher = more signal.
Assay [6] is described as follows: probe aLAP1 signal on lysate-treated microarray – cell lysate, small-molecule microarray, COS7 lysate, primary screen (AID 1124).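 Note: lysate comes from COS7 cells expressing LAP1 and is applied at 0.3 µg/mL; score merges spot fluorescence near 667 nm with signal-to-noise over triplicate slides.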 The note with it: probe aLAP1, fluorescence, higher = more signal.
The test system of another assay is Sam68 (KHDRBS1). Kind of assay: compounds binding KHDRBS1 protein – biochemical, small-molecule microarray, 635 nm fluorescence, primary screen (AID 1125).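 Note: score merges 667 nm channel intensity with signal to noise over triplicate slides.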 The note with it: higher = more signal.
Assay [7] has as its system Chordin-like protein 2 (CHRDL2). As to the kind of experiment: compounds binding chordin-like 2 – biochemical, small-molecule microarray, 635 nm fluorescence, primary screen (AID 1126).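 Note: printed compound slides probed with Chrdl2 protein at 4 µg/mL for 1 h at 4 C; score merges 667 nm emission intensity with signal to noise over three replicate slides.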 The note with it: fluorescence 635 nm, higher = more signal.
Assay [8] addresses Concanavalin-A (Canavalia ensiformis) (UniProt P02866). Kind of assay: compounds binding concanavalin A lectin – biochemical, small-molecule microarray, Alexa647 label, 635 nm, artefact control for SMM control protein annotation, primary screen (AID 1127).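 Note: z combines 667 nm emission intensity with signal-to-noise across three replicate slides.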 The note with it: ConA-A647 binding fluorescence, higher = more signal.

SMILES strings stand for the structures. The source made the active and inactive calls.

Concanavalin-A (Canavalia ensiformis), sequence (P02866 whole entry, looked up): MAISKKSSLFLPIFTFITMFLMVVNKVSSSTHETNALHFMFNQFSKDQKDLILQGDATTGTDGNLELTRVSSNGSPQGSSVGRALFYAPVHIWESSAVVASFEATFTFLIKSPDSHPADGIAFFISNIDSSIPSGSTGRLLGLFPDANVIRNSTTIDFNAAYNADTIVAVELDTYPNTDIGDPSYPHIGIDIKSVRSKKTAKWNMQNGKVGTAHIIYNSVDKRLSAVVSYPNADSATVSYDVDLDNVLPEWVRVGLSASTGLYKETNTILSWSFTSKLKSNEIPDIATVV
Albumin (Bos taurus), sequence (P02769 whole entry, looked up): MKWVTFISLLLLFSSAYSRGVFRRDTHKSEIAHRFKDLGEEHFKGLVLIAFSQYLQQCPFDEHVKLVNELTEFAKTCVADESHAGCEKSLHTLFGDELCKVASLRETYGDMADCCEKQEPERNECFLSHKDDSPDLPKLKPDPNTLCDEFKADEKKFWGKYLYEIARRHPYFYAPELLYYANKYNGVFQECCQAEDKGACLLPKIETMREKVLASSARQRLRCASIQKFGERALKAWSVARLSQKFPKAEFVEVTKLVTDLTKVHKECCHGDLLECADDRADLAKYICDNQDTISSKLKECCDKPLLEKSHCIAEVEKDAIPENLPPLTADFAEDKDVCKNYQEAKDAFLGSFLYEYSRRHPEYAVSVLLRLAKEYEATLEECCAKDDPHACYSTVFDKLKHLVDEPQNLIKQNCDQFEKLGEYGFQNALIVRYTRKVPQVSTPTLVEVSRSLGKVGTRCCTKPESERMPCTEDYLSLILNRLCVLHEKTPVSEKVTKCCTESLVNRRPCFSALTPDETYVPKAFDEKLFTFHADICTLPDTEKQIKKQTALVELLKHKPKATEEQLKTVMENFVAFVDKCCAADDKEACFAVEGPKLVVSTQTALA

For `COCCOC(=O)N1C(=O)[C@@]2(c3cc(C#CCCO)ccc31)[C@H](C(=O)Nc1nc3ccccc3s1)[C@H]1C(=O)O[C@H](c3ccccc3)[C@H](c3ccccc3)N1[C@@H]2c1ccc(O)cc1`, the composite z-score was -0.767 in the assay with Albumin (Bos taurus); 0.177 in assay [2]; 0.0687 in assay [3]; 0.473 in assay [4]; 2.08 in assay [5]; 0.799 in [6]. For the same compound, the composite z-score was 1.31 in the assay on Sam68 (KHDRBS1), 0.791 in [7] and 1.17 in assay [8]. Besides, the composite Z-score in [1] was 0.326 (inactive).
For the compound `COC(=O)c1c(CC[C@@H](CO)NC(=O)N[C@@H](C)Cn2cc(-c3ccccn3)nn2)oc(C(C)=O)c1C(=O)OC`, the composite z-score in the assay with Albumin (Bos taurus) is -0.373; in [2] it was 0.11; in assay [3] it was -0.0995; in assay [4] it was 0.708; in [5] it was 0.267; in assay [6], -0.555. The composite z-score in the assay with Sam68 (KHDRBS1) came out at 0.871; in [7] it was 0.204; in assay [8] it was 0.743. Moreover, in assay [1], the composite Z-score is 0.615 (inactive).
With `O=C(NCCN1CCOCC1)[C@@H]1c2ccccc2C(=O)N(Cc2ccccc2Cl)[C@H]1c1ccc(CO)cc1`, the composite z-score was -0.281 in the assay with Albumin (Bos taurus); -0.224 in assay [2]; -0.0986 in [3]; 0.667 in [4]; 0.0465 in [5]; 1.67 in assay [6]. In addition, the composite z-score with Sam68 (KHDRBS1) is -0.721; in [7] it was -0.761; in assay [8], -1.19. The composite Z-score in [1] was 0.239 (inactive).
As to `COc1ccc([Si](C)(C)[C@H]2[C@H](CC(=O)N3CCC[C@H]3CO)O[C@@]3(C(=O)N(Cc4ccc(N5CCOC5=O)cc4)c4ccccc43)[C@@H]2C)cc1`, the composite z-score with Albumin (Bos taurus) is -0.195; in [2], 0.336; in assay [3], -0.075; in [4] it was 0.364; in [5], 1.89; in [6] it was 0.145. In addition, the figures for the composite z-score (in the assay with Sam68 (KHDRBS1); in [7]; in assay [8]) were 1.34, 0.731 and 0.618, respectively. The composite Z-score in assay [1] was -0.0549 (inactive).
As to `CCOC(=O)C[C@H]1[C@H](OC(=O)c2ccc(C(=O)c3ccccc3)cc2)[C@@H](NC(=O)c2ccc(-c3ccccc3)cc2)c2cc(OCCCO)ccc2N1C(=O)Cc1ccc(OC)cc1`, the composite z-score with Albumin (Bos taurus) was found to be 0.519; in [2], 0.16; in assay [3], 0.121; in [4], 0.177; in assay [5] it was 0.93; in [6], 0.0285. Further, the composite z-score in the assay on Sam68 (KHDRBS1) is 0.512; in [7], -0.0479; in assay [8], 0.458. In assay [1], the composite Z-score is -0.153 (inactive).
`C=CCNC(=O)[C@@H]1[C@H]2C(=O)O[C@H](c3ccccc3)[C@H](c3ccccc3)N2[C@H](c2ccc(OCCO)cc2)[C@@]12C(=O)N(C(=O)OCCOC)c1ccc(C#Cc3ccc(OC)cc3)cc12`: the composite z-score with Albumin (Bos taurus) was 0.645; in assay [2], 0.182; in [3], -0.151; in assay [4], 0.402; in assay [5], 1.39; in assay [6], 0.78. In addition, the composite z-score in the assay with Sam68 (KHDRBS1) came out at 1.3; in assay [7], 0.151; in assay [8] it was 1.14. Besides, the composite Z-score in assay [1] was -0.116 (inactive).
In the case of `NCCCCCNC(=O)[C@@H]1C[C@@H]2C(=O)N[C@@H](CCCCN)C(=O)N2[C@@H]1c1ccc(O)cc1`, the composite z-score is -0.321 with Albumin (Bos taurus); 0.353 in assay [2]; -0.0162 in assay [3]; 0.635 in [4]; 2.38 in [5]; 0.103 in [6]. The composite z-score in the assay on Sam68 (KHDRBS1) is 1.3; in assay [7], 1.38; in assay [8] it was 1.15. Besides, in assay [1], the composite Z-score is 0.562 (inactive).
Turning to `COCCOC(=O)N1C(=O)[C@@]2(c3cc(C#CC4=CCCCC4)ccc31)[C@H](C(=O)Nc1nc3ccccc3s1)[C@H]1C(=O)O[C@H](c3ccccc3)[C@H](c3ccccc3)N1[C@@H]2c1ccc(O)cc1`, the composite z-score in the assay with Albumin (Bos taurus) is 0.817; in assay [2], -0.0279; in assay [3], -0.166; in [4], 0.661; in assay [5], 1.68; in assay [6] it was 0.61. Also, the composite z-score in the assay on Sam68 (KHDRBS1) is 1.31; in assay [7], 0.408; in assay [8], 1.18. Further, the composite Z-score in [1] was 2.58 (inactive).
For the compound `COC(=O)C1(CC(C)C)C=C2C(=C(c3ccccc3)C(=O)C2C)CN1` (stereo not given), the composite z-score was found to be 0.581 with Albumin (Bos taurus); 1.31 in assay [2]; 0.54 in assay [3]; 0.502 in [4]; 2.15 in assay [5]; 0.407 in assay [6]. In addition, the composite z-score with Sam68 (KHDRBS1) was -0.213; in assay [7], -0.521; in assay [8] it was -0.991. Besides, the composite Z-score in assay [1] was 0.465 (inactive).
Turning to `O=C1C2C=CC(C(O)C3CC=CCC3)N(Nc3ccccc3)C2C(=O)N1c1ccccc1` (stereo not given), the composite z-score with Albumin (Bos taurus) is 0.918; in assay [2] it was 0.366; in assay [3], 0.0607; in [4], 0.749; in assay [5], 2.33; in assay [6], 0.093. For the same compound, the composite z-score was 1.07 in the assay on Sam68 (KHDRBS1), 0.718 in assay [7] and 0.567 in [8]. The composite Z-score in assay [1] is 2.06 (inactive).
Regarding `COc1ccc(C(=O)Nc2ccc(CN3C(=O)[C@]4(O[C@H](CC(=O)N5Cc6ccccc6C[C@H]5CO)[C@@H]([Si](C)(C)c5ccc(OC)cc5)[C@@H]4C)c4ccccc43)cc2)cc1`, the composite z-score in the assay with Albumin (Bos taurus) is -0.254; in [2], -0.0377; in [3], -0.0995; in assay [4], 0.151; in assay [5], 1.1; in assay [6], 0.0688. In addition, the composite z-score worked out at 1.17 in the assay on Sam68 (KHDRBS1), 1.14 in assay [7] and 0.67 in assay [8]. Also, the composite Z-score in [1] was -0.236 (inactive).
As to `CCCCCCCCCCC(O)C1C=CC2C(=O)N(c3ccccc3)C(=O)C2N1Nc1ccc(C#N)cc1` (stereo not given), the composite z-score worked out at 0.957 with Albumin (Bos taurus); 0.286 in assay [2]; 0.0169 in assay [3]; 0.562 in [4]; 1.53 in assay [5]; 0.906 in assay [6]. In addition, the composite z-score with Sam68 (KHDRBS1) is 1.34; in [7] it was -0.842; in [8] it was 1.12. The composite Z-score in assay [1] was 0.338 (inactive).
As for `N#Cc1ccc(NN2C(C(O)c3ccc(Br)cc3)C=CC3C(=O)N(c4ccccc4)C(=O)C32)cc1` (stereo not given), the composite z-score was 0.539 with Albumin (Bos taurus); 0.43 in [2]; 0.357 in assay [3]; 0.721 in assay [4]; 3.24 in [5]; 1.35 in assay [6]. In addition, the composite z-score was 0.83 in the assay on Sam68 (KHDRBS1), 0.195 in assay [7] and 1.07 in assay [8]. The composite Z-score in assay [1] was 0.718 (inactive).
